This excerpt belongs to a sample that is enriched for hits.
NSD2 inh – NSD2 (human) methyltransferase inhibition | O96028 | NSD2-SET H3K36me1 DELFIA fluorescence, biochemical | inhibition, % at 12.5 µM | 44,000 tested, 0.07% active; in the data active = inhibition above about 54%, passing the limit was not always enough;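 also: inhibitors reduce the monomethyl H3K36 fluorescence signal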
Starred values were filed as active, the others as inactive.

SMILES	NSD2 inh
O=C(N/N=C/c1ccc(O)c(O)c1O)c1ccccc1O	7
O=C(/C=C/c1ccc(O)cc1)O[C@@H]1CC(O)(C(=O)O)C[C@@H](OC(=O)/C=C/c2ccc(O)cc2)C1O (stereo partly drawn)	63*
C[C@@H]1O[C@@H](OC[C@H]2O[C@@H](OCCc3ccc(O)c(O)c3)[C@H](O)[C@@H](O)[C@@H]2OC(=O)/C=C/c2ccc(O)c(O)c2)[C@H](O)[C@H](O)[C@H]1O	-1
CCOC(=O)N1CCN(Cc2nnc(-c3ccc4c(c3)OCO4)o2)CC1	5
O=C(/C=C/c1ccccc1)O[C@@H]1O[C@H](CO)[C@@H](O)[C@H](O)[C@H]1O	0
CS(=O)(=O)Nc1ccc2oc3ncccc3c(=O)c2c1	3
C=C(C)[C@@]12O[C@@H]1[C@@]1(C)C(=CC2=O)CC[C@@H](O)[C@@H]1C	-1
COc1cc(/C=C/c2cc(O)cc(O)c2)ccc1O[C@@H]1O[C@H](CO)[C@@H](O)[C@H](O)[C@H]1O	-1
CC1=C(C#N)C(C(F)(F)F)(C(F)(F)F)N=C(c2ccncc2)N1	-4
O=c1c(OC2OCC(O)C(O)C2O)c(-c2ccc(O)c(O)c2)oc2cc(O)cc(O)c12 (stereo not drawn)	60*
COC(=O)C1=COC(O[C@@H]2O[C@H](CO)[C@@H](O)[C@H](O)[C@H]2O)[C@@H]2[C@@](C)(O)[C@@H](OC(=O)/C=C/c3ccc(OC)cc3)C[C@]12O (stereo partly drawn)	3
C[C@H]1[C@H](C)CC[C@]2(C(=O)O[C@@H]3O[C@H](COC4O[C@H](CO)[C@@H](OC5O[C@@H](C)[C@H](O)[C@@H](O)[C@H]5O)[C@H](O)[C@H]4O)[C@@H](O)[C@H](O)[C@H]3O)CC[C@]3(C)C(=CC[C@@H]4[C@@]5(C)C[C@@H](O)[C@H](O)[C@@](C)(CO)C5CC[C@]43C)[C@H]12 (stereo partly drawn)	-1
Cc1cc(=O)c2c(O)c3c(cc2o1)OC(C(C)(C)OC1OC(CO)C(O)C(O)C1O)C3 (stereo not drawn)	1
OCC1CCCN1CC1CC1 (stereo not drawn)	-6
